# PubChem BioAssay AID504850 (National Center for Advancing Translational Sciences (NCATS), 2011)
# About 1,200 (52%) of roughly 2,300 compounds were called active. Not shown: some 34% with an inconclusive outcome. The set was probably picked from earlier hits. Some of the results follow. Unmarked numbers belong to inactive results. The call rests on the fitted dose curve; in most records, active means well fitted inhibition curve with a large enough effect; inconclusive means small, poorly fitted or top-dose-only effect, or effect the other way; inactive means no such curve, though single readings can be large or run the other way.
# Experiment: Confirmation screen for delayed death inhibitors of the malarial parasite plastid, 48 hour incubation; further: nearly all actives have a fitted effect of over 65% in size
# Details: P. falciparum-infected erythrocytes, luciferase growth; series mostly up to 28.7 µM; activity change, negative = inhibition: at the top concentration
# Method in brief: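 Erythrocytes infected with luciferase-expressing P. falciparum (2% hematocrit, 0.1% parasitemia) incubated with compounds 48 hours at 37 C, 5% CO2, in RPMI/Albumax. Growth inhibition scored as reduced luminescence after detection reagent.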
# On the % scale 0 is the no-effect control and ±100 the full control effect; potency means the concentration at half of the fitted maximal effect.
Compound,Potency,"activity change, negative = inhibition [%]"
Cc1cc(C)n(-c2ccc(C(=O)Nc3ccc(S(=O)(=O)NCc4ccco4)cc3)cc2)n1,10 µM (active),–
CN(Cc1ccc(Cl)c(Cl)c1)C(=O)C1=CC=CN2CCS(=O)(=O)N=C12,7.94 µM (active),–
CC(=O)N1CCCN(C(=O)c2cc(COc3c(F)cccc3F)on2)CC1,–,-13.9
CCOc1ccc2c(c1)C(N(CCN1CCOCC1)C(=O)Nc1ccccc1)CC(C)(C)O2 (stereo unspecified),12.6 µM (active),–
O=C(O)CCCCCNc1nc(-c2ccccc2)nc2ccccc12,12.6 µM (active),–
COc1ccccc1N1CCN(S(=O)(=O)c2ccc(-n3cnnn3)cc2)CC1,–,-28
CCCCNC(=O)c1onc(CSc2ccccc2C)c1C(=O)O,–,1.08
COc1cc(/C=C(/C#N)C(=O)NCc2ccccc2)cc(OC)c1OC,14.1 µM (active),–
O=C(Nc1ccc(O)cc1)C1CC=CCC1 (stereo unspecified),7.94 µM (active),–
CCOC(=O)C1CCN(C(=O)CCc2nnc3ccc(NCc4ccco4)nn23)CC1,10 µM (active),–
CC(=O)/C=C/c1ccccc1Oc1c(F)c(F)nc(F)c1F,10 µM (active),–
COc1ccccc1CNC(=O)CCCn1nc(C)c2c(C)n(-c3ccccc3)nc2c1=O,12.6 µM (active),–
COc1cc(/C=C/C(=O)c2ccc(O)cc2)ccc1OCC#N,12.6 µM (active),–
CCOC(=O)c1c(C)c(-c2ccccc2)n(CC(=O)NCCCN(CC)CC)c1C,12.6 µM (active),–
CC(Sc1nc2cc(Cl)ccc2s1)C(=O)Nc1cccc(S(=O)(=O)N2CCOCC2)c1 (stereo unspecified),12.6 µM (active),–
O=S(=O)(c1ccc(OCc2ccc(Br)cc2)cc1)N1CCOCC1,11.2 µM (active),–
O=C(CSc1nnc(NC(=O)c2ccccc2[N+](=O)[O-])s1)NCC1CCCO1 (stereo unspecified),–,5.45
CCC(C)[C@H](NC(=O)NCCCOC(C)C)C(=O)OC (stereo partly specified),–,0.984
COc1cc2cc(CN(CCc3ccccc3C)C(=S)NCCCN3CCOCC3)c(=O)[nH]c2cc1OC,7.94 µM (active),–
Cc1ccc(C(=O)NCC(=O)NCCCc2ccccc2)s1,–,-8.96
Cc1c(C#N)c(NC(=O)CCl)n(Cc2cccs2)c1C,3.98 µM (active),–
CCC/C(C#CCCN1C(=O)c2ccccc2C1=O)=C1/c2ccccc2C(=O)N1c1ccccc1,7.94 µM (active),–
CCCC(=O)NC(c1ccccc1)c1c(O)ccc2ccccc12 (stereo unspecified),7.08 µM (active),–

Compound,Potency,"activity change, negative = inhibition [%]"
Cc1ccccc1C1=NC(C(F)(F)F)(C(F)(F)F)c2c(n(-c3ccc(F)cc3)c(=O)[nH]c2=O)N1,10 µM (active),–
Cn1c(/C=C/c2ccc(Cl)cc2)c([N+](=O)[O-])c(=O)n(C)c1=O,7.94 µM (active),–
O=C(NCc1ccccn1)c1cc(-c2ccc(-c3ccccc3)cc2)nc2ccccc12,15.8 µM (active),–
CCOC(=O)c1cnc2ccccc2c1NCCc1ccc(OC)c(OC)c1,11.2 µM (active),–
Cc1cc(NC(=O)CSc2sc3c(O)cc(=O)[nH]c3c2C#N)ccc1Br,14.1 µM (active),–
CC(C)(C)OC(=O)CNC(=O)c1[nH]cnc1C(=O)NC1CCN(C(=O)OC(C)(C)C)CC1,14.1 µM (active),–
COc1ccc(N2CCN(C3CCCN(Cc4ccc(F)cc4)C3)CC2)cc1 (stereo unspecified),11.2 µM (active),–
CN1c2ccccc2-c2nc3ccccc3n2C1c1cccs1 (stereo unspecified),7.08 µM (active),–
COc1cccc(/C=N/NC(=O)c2nc(-c3ccccc3)cc(-c3ccccc3)n2)c1O,6.31 µM (active),–
CCN1CCC(Nc2ccnc3cc(Cl)ccc23)CC1,0.126 µM (active),–
CCCN1C(=O)c2ccccc2NC1c1ccc(OC)cc1O (stereo unspecified),12.6 µM (active),–
COCCN(C(=O)CCCC(=O)Nc1ccccn1)C(C(=O)NC1CCCCC1)c1ccc(C)cc1 (stereo unspecified),11.2 µM (active),–
O=C(C1=C[C@@H](c2csc3ccccc23)C[C@@H](OCCCCO)O1)N1CCN(Cc2ccc3c(c2)OCO3)CC1,10 µM (active),–
Cc1cccc(NC(=O)CSc2nc3ccccc3nc2N2CCCC2)c1,14.1 µM (active),–
COc1cc(/C=N/NC(=O)c2cc(-c3ccccc3OC(C)C)nc3ccccc23)ccc1O,14.1 µM (active),–
O=C(CCl)Nc1cccc(S(=O)(=O)NC2=NCCC2)c1,1.26 µM (active),–
OC1(c2cccs2)CN(c2ccc(Br)cc2)C2=[N+]1CCCS2 (stereo unspecified),12.6 µM (active),–
Cc1ccc(-c2nn(-c3ccccc3)cc2CC(=S)N2CCOCC2)cc1,14.1 µM (active),–
CCOCCCNC(=O)/C(C#N)=C/c1ccc(-c2ccc(S(=O)(=O)N3CCOCC3)cc2)o1,14.1 µM (active),–
Cc1ccc(N2C(=O)N3[C@H](c4ccc(F)cc4)[C@@H]4C(=O)N(C5CCCCC5)C(=O)[C@@H]4[C@]3(Cc3ccccc3)C2=O)cc1,5.62 µM (active),–
Cc1cccc(-n2c(C)cc(/C=N\NC(=O)c3cccs3)c2C)c1,11.2 µM (active),–
Cc1ccccc1C1c2[nH]c3ccccc3c2CCN1Cc1cccn1-c1ncccn1 (stereo unspecified),12.6 µM (active),–
CCn1c(SCC(=O)Nc2ccc(C)cc2)nc2sc3c(c2c1=O)CCN(C)C3,1.41 µM (active),–
